Results reported in PubChem BioAssay AID1159580 (chemical genetic matrix, 2015).
Screen size: about 5,500 compounds; about 2,000 (36%) were called active. Not shown: some 18% with an inconclusive outcome. No stated cut-off is given here; in the data, active means normalized growth mostly below about 0.91 (no sharp cut-off); inconclusive means no clear call, values can overlap the other calls; inactive means mostly above about 0.92. The list shows a part of the results. Where a SMILES comes first, the peptide text is derived from it. The star is where a group is joined. Cbz = O=C(OCc1ccccc1)*

Assay: chemical genetic growth profiling, strain panel (AID 1159580);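 further: tested at 20 µM; growth read once vehicle control cultures reached saturation at 30 °C; 1 = growth at the plate median or of vehicle wells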
Details: growth OD
[1] = S. cerevisiae deletion strains, locus YAL013W, strain DEP1, stronger effect = lower value
[2] = S. cerevisiae deletion strains, locus YDR150W, strain NUM1, stronger effect = lower value
[3] = S. cerevisiae deletion strains, locus YGR229C, strain SMI1, stronger effect = lower value
[4] = S. cerevisiae deletion strains, locus YHR030C, strain SLT2, stronger effect = lower value
[5] = S. cerevisiae deletion strains, locus YJL095W, strain BCK1, stronger effect = lower value
[6] = S. cerevisiae deletion strains, locus YJR075W, strain HOC1, stronger effect = lower value
[7] = S. cerevisiae deletion strains, locus YMR263W, strain SAP30, stronger effect = lower value
[8] = S. cerevisiae deletion strains, locus YMR307W, strain GAS1, stronger effect = lower value
[9] = S. cerevisiae deletion strains, locus YNL128W, strain TEP1, stronger effect = lower value
[10] = S. cerevisiae deletion strains, locus YNL322C, strain KRE1, stronger effect = lower value
[11] = S. cerevisiae deletion strains, locus YPL055C, strain LGE1, stronger effect = lower value
[12] = S. cerevisiae deletion strains, locus YAL040C, strain CLN3, stronger effect = lower value
[13] = S. cerevisiae deletion strains, locus YCL061C, strain MRC1 (second series), stronger effect = lower value
[14] = S. cerevisiae deletion strains, locus YDR363W, strain ESC2, stronger effect = lower value
[15] = S. cerevisiae deletion strains, locus YER002W, strain NOP16, stronger effect = lower value
[16] = S. cerevisiae deletion strains, locus YNL175C, strain NOP13, stronger effect = lower value
[17] = S. cerevisiae deletion strains, locus YNL197C, strain WHI3, stronger effect = lower value
[18] = S. cerevisiae deletion strains, locus YNL224C, strain SQS1, stronger effect = lower value
[19] = S. cerevisiae deletion strains, locus YOR083W, strain WHI5 (second series), stronger effect = lower value

Measured: normalized growth

CC(=O)OC1CN2CCC1CC2 (centres undefined)
inactive: [1] 0.997 | S. cerevisiae deletion strains, locus YBR021W, strain FUR4, stronger effect = lower value 1.01 | S. cerevisiae deletion strains, locus YBR229C, strain ROT2, stronger effect = lower value 0.973 | S. cerevisiae deletion strains, locus YCL029C, strain bik1, stronger effect = lower value 0.983 | S. cerevisiae deletion strains, locus YDL035C, strain GPR1, stronger effect = lower value 1.02 | S. cerevisiae deletion strains, locus YDL074C, strain BRE1, stronger effect = lower value 1.03 | S. cerevisiae deletion strains, locus YDL101C, strain DUN1, stronger effect = lower value 0.989 | S. cerevisiae deletion strains, locus YDL134C, strain PPH21, stronger effect = lower value 0.988 | S. cerevisiae deletion strains, locus YDL185W, strain tfp1, stronger effect = lower value 0.965 | S. cerevisiae deletion strains, locus YDL192W, strain arf1, stronger effect = lower value 0.985 | S. cerevisiae deletion strains, locus YDR101C, strain arx1, stronger effect = lower value 0.987 | [2] 0.982 | S. cerevisiae deletion strains, locus YDR162C, strain NBP2, stronger effect = lower value 0.991 | S. cerevisiae deletion strains, locus YDR318W, strain mcm21, stronger effect = lower value 1 | S. cerevisiae deletion strains, locus YDR388W, stronger effect = lower value 0.991 | S. cerevisiae deletion strains, locus YDR502C, strain sam2, stronger effect = lower value 0.993 | S. cerevisiae deletion strains, locus YEL061C, strain CIN8, stronger effect = lower value 0.995 | S. cerevisiae deletion strains, locus YER110C, stronger effect = lower value 0.959 | S. cerevisiae deletion strains, locus YER155C, strain BEM2, stronger effect = lower value 1 | S. cerevisiae deletion strains, locus YER167W, strain BCK2, stronger effect = lower value 1 | S. cerevisiae deletion strains, locus YGL078C, strain dbp3, stronger effect = lower value 0.993 | S. cerevisiae deletion strains, locus YGL086W, strain mad1, stronger effect = lower value 0.994 | S. cerevisiae deletion strains, locus YGL248W, strain PDE1, stronger effect = lower value 1.01 | S. cerevisiae deletion strains, locus YGR078C, strain PAC10, stronger effect = lower value 1.01 | S. cerevisiae deletion strains, locus YGR135W, strain pre9, stronger effect = lower value 0.995 | [3] 1.01 | S. cerevisiae deletion strains, locus YGR252W, strain gcn5, stronger effect = lower value 1.07 | [4] 1 | S. cerevisiae deletion strains, locus YHR079C, strain IRE1 (second series), stronger effect = lower value 0.982 | S. cerevisiae deletion strains, locus YHR094C, strain hxt1, stronger effect = lower value 0.985 | S. cerevisiae deletion strains, locus YHR129C, strain ARP1, stronger effect = lower value 1 | S. cerevisiae deletion strains, locus YHR200W, strain rpn10, stronger effect = lower value 0.985 | S. cerevisiae deletion strains, locus YIL066C, strain RNR3, stronger effect = lower value 0.993 | S. cerevisiae deletion strains, locus YIL073C, strain SPO22, stronger effect = lower value 0.97 | S. cerevisiae deletion strains, locus YIL125W, strain kgd1, stronger effect = lower value 0.982 | S. cerevisiae deletion strains, locus YIR030C, strain dcg1, stronger effect = lower value 0.971 | [5] 1.04 | S. cerevisiae deletion strains, locus YJL134W, strain LCB3, stronger effect = lower value 0.987 | S. cerevisiae deletion strains, locus YJL168C, strain set2, stronger effect = lower value 0.994 | S. cerevisiae deletion strains, locus YJL187C, strain SWE1 (second series), stronger effect = lower value 1.01 | S. cerevisiae deletion strains, locus YJR043C, strain POL32, stronger effect = lower value 1.01 | [6] 1.02 | S. cerevisiae deletion strains, locus YKL009W, strain mrt4, stronger effect = lower value 0.963 | S. cerevisiae deletion strains, locus YKL068W, stronger effect = lower value 0.982 | S. cerevisiae deletion strains, locus YKL085W, strain MDH1 (second series), stronger effect = lower value 0.992 | S. cerevisiae deletion strains, locus YKL085W, strain MDH1, stronger effect = lower value 0.992 | S. cerevisiae deletion strains, locus YKL190W, strain CNB1, stronger effect = lower value 0.997 | S. cerevisiae deletion strains, locus YKR001C, strain vps1, stronger effect = lower value 0.981 | S. cerevisiae deletion strains, locus YLR039C, strain RIC1, stronger effect = lower value 1 | S. cerevisiae deletion strains, locus YLR058C, strain SHM2, stronger effect = lower value 0.986 | S. cerevisiae deletion strains, locus YLR102C, strain apc9, stronger effect = lower value 0.982 | S. cerevisiae deletion strains, locus YLR262C, strain YPT6, stronger effect = lower value 0.997 | S. cerevisiae deletion strains, locus YLR268W, strain sec22, stronger effect = lower value 1.09 | S. cerevisiae deletion strains, locus YLR330W, strain CHS5, stronger effect = lower value 0.991 | S. cerevisiae deletion strains, locus YLR342W, strain FKS1 (second series), stronger effect = lower value 1.02 | S. cerevisiae deletion strains, locus YLR371W, strain rom2, stronger effect = lower value 0.929 | S. cerevisiae deletion strains, locus YLR418C, strain cdc73, stronger effect = lower value 1.05 | S. cerevisiae deletion strains, locus YML016C, strain PPZ1, stronger effect = lower value 0.981 | S. cerevisiae deletion strains, locus YML032C, strain rad52, stronger effect = lower value 1.01 | S. cerevisiae deletion strains, locus YML124C, strain tub3, stronger effect = lower value 0.976 | S. cerevisiae deletion strains, locus YMR078C, strain ctf18, stronger effect = lower value 0.972 | S. cerevisiae deletion strains, locus YMR223W, strain ubp8, stronger effect = lower value 0.995 | [7] 1.01 | [8] 1.1 | S. cerevisiae deletion strains, locus YNL067W, strain RPL9B, stronger effect = lower value 1.04 | [9] 0.997 | S. cerevisiae deletion strains, locus YNL153C, strain GIM3, stronger effect = lower value 1.01 | S. cerevisiae deletion strains, locus YNL233W, strain BNI4, stronger effect = lower value 1.04 | S. cerevisiae deletion strains, locus YNL250W, strain rad50, stronger effect = lower value 0.98 | S. cerevisiae deletion strains, locus YNL271C, strain bni1, stronger effect = lower value 0.987 | S. cerevisiae deletion strains, locus YNL298W, strain CLA4, stronger effect = lower value 0.962 | S. cerevisiae deletion strains, locus YNL307C, strain MCK1, stronger effect = lower value 0.988 | [10] 0.995 | S. cerevisiae deletion strains, locus YNR052C, strain pop2, stronger effect = lower value 0.989 | S. cerevisiae deletion strains, locus YOL006C, strain TOP1, stronger effect = lower value 1.04 | S. cerevisiae deletion strains, locus YOL012C, strain htz1 1.28 | S. cerevisiae deletion strains, locus YOL147C, strain pex11, stronger effect = lower value 0.989 | S. cerevisiae deletion strains, locus YOR061W, strain CKA2, stronger effect = lower value 0.975 | S. cerevisiae deletion strains, locus YOR136W, strain idh2, stronger effect = lower value 0.988 | S. cerevisiae deletion strains, locus YOR144C, strain elg1, stronger effect = lower value 0.968 | S. cerevisiae deletion strains, locus YOR184W, strain ser1, stronger effect = lower value 0.98 | S. cerevisiae deletion strains, locus YOR316C, strain cot1, stronger effect = lower value 0.978 | [11] 1.02 | S. cerevisiae deletion strains, locus YPL241C, strain CIN2, stronger effect = lower value 0.999 | S. cerevisiae deletion strains, locus YPR119W, strain clb2, stronger effect = lower value 0.987 | S. cerevisiae deletion strains, locus YPR141C, strain kar3, stronger effect = lower value 0.963 | S. cerevisiae deletion strains, locus YPR163C, strain tif3, stronger effect = lower value 0.986 | S. cerevisiae deletion strains, locus YPR167C, strain met16, stronger effect = lower value 0.984 | S. cerevisiae deletion strains, strain wtn01, stronger effect = lower value 1.01 | S. cerevisiae strains, strain wild type, stronger effect = lower value 1.01

CC(=O)NC(Cc1ccccc1)C(=O)O (centres undefined)
inactive: [4] 0.979 | S. cerevisiae deletion strains, locus YHR079C, strain IRE1, stronger effect = lower value 0.984 | [5] 0.985 | S. cerevisiae deletion strains, locus YJR066W, strain TOR1, stronger effect = lower value 0.91 | S. cerevisiae deletion strains, locus YLR113W, strain HOG1, stronger effect = lower value 1.02 | S. cerevisiae deletion strains, locus YNL183C, strain NPR1, stronger effect = lower value 0.89 | S. cerevisiae deletion strains, locus YOR231W, strain MKK1, stronger effect = lower value 0.997 | S. cerevisiae deletion strains, locus YPL256C, strain CLN2, stronger effect = lower value 0.984

Cc1ccc(S(=O)(=O)N[C@@H](CCCCN)C(=O)CCl)cc1
inactive: [1] 1.02 | [12] 1.04 | [13] 1.01 | [14] 1.05 | [15] 1.02 | [3] 0.962 | [6] 0.995 | [7] 1.01 | [8] 1.01 | [16] 1.01 | [17] 1.02 | [18] 1.01 | [10] 1.02 | [19] 1.01 | [11] 1.03

Cc1ccc(S(=O)(=O)N[C@@H](Cc2ccccc2)C(=O)CCl)cc1
inactive: [12] 0.932 | [13] 0.987 | [2] 0.998 | [14] 1 | [6] 0.959 | [7] 0.993 | [9] 0.955 | [18] 0.954 | [10] 1.01 | [19] 0.957 | [11] 0.983
active: [15] 0.904 | [8] 0.896 | [16] 0.902 | [17] 0.892

CC(C)[C@H](NC(=O)OCc1ccccc1)C(=O)N[C@H](C=O)Cc1ccccc1 (Cbz-Val-Phe-aldehyde)
inactive: [12] 0.961 | [13] 1 | [14] 1.04 | [15] 0.993 | [7] 0.976 | [8] 1.02 | [16] 0.969 | [17] 0.969 | [18] 0.996 | [10] 1 | [19] 0.997
